# PAX8 inh HTS: PAX8 transcriptional activity inhibition; AID 652154; inhibition, % at 12.6 µM; RMG-I TPO-luciferase reporter, SteadyGlo, 24 h; 360,000 compounds, 1.2% hits;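 active means mean replicate inhibition at least 60% with every replicate also reaching 60%; inconclusive means only one of the two criteria is met; inactive means mean below 60% and not all replicates reaching 60%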;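 further: luciferase light reporting Pax8 driven TPO promoter activity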
# EWS-Fli block: inhibitors of EWS/Fli oncoprotein transcriptional activity. A673 NR0B1-luciferase reporter, viability-normalised. inhibition, % at 12.6 µM. 350,000 compounds, 0.67% hits. AID 651661;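 active means mean inhibition of at least 50% after viability correction, with every replicate also passing that limit; inconclusive means mean reaches 50% but only one of two replicates passes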;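 further: firefly luciferase signal divided by Alamar Blue viability fluorescence both relative to DMSO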
# Shn3 3UTR inh: reduces Shn3 3'UTR luciferase signal in osteoblasts | 360,000 compounds, 0.52% hits | Clone20 osteoblast Shn3 3'UTR firefly luciferase, 24 h | inhibition, % at 12.5 µM;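 active means mean inhibition of at least 75% with every replicate also reaching 75%; inconclusive means mean inhibition at least 75% but some replicate below; inactive means mean inhibition below 75%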
# Peg3 promoter: inhibitors of Peg3 promoter | HeLa PEG-Prom luciferase reporter, luminescence, overnight | inhibition, % at 20 µM | 360,000 compounds, 1.7% hits | AID 588405;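 active means inhibition of at least 50% at 20 µM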
# ABHD5 PLIN5 PPI: blocks binding of human ABHD5 to perilipin-5 | Q00G26+Q8WTS1 | Split G. princeps luciferase complementation, luminescence, 4 h | inhibition, % at 4 µM | 360,000 compounds, 0.78% hits;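 active means inhibition above the mean inhibition across every tested compound plus 3 SD, cut at about 22% in these data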
# MITF TRPM1 inh: inhibitors of MITF-driven TRPM1 promoter in melanoma cells | inhibition, % at 12.5 µM | AID 488899 | 330,000 compounds, 0.83% hits | SK-MEL-5 TRPM1 promoter luciferase, 24 h;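 active means mean inhibition across replicates of 60% or more, whatever share of single replicates reaches that level; inconclusive means some that reach 60%, reason not given; inactive means mean inhibition across replicates below 60%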
# ABHD5 PLIN5 conf: ABHD5-PLIN5 interaction inhibition, confirmed | shares compounds with ABHD5 PLIN5 PPI | biochemical ABHD5-PLIN5 interaction, luminescence | inhibition, % at 4 µM | 2,200 compounds, 67% hits; in the data active means inhibition above about 23%
# HNF4 counter: HNF4 split-luciferase signal hit, counter-screen; shares compounds with ABHD5 PLIN5 PPI; HNF4 dimerization, luminescence, biochemical; inhibition, % at 4 µM; 2,200 compounds, 77% hits;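 active means mean inhibition across replicate wells exceeding the computed hit threshold, cut at about 13% in these data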;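 further: light from luciferase halves that rejoin when HNF4 fusion proteins dimerize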
# Target sequence (P41235 whole entry, looked up, the tested form may be a part): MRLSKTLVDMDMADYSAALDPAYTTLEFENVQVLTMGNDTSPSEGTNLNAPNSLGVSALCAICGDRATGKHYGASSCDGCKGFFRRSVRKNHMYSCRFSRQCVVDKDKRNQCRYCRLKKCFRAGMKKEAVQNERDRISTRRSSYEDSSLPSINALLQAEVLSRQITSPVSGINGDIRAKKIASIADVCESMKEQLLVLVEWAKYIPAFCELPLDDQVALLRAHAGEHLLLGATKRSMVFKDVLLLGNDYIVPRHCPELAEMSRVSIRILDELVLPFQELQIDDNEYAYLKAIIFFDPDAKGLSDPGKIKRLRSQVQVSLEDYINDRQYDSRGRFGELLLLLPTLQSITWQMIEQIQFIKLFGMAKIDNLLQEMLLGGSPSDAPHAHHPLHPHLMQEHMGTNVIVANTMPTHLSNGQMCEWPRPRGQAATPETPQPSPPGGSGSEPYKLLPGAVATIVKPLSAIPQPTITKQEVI
# Numbers stand for hits; . = inactive; ? = inconclusive; / = no result shown. Rows were chosen to be rich in hits. Some 3% of all compounds tested hit in one or more screens of this group.
SMILES,PAX8 inh HTS,EWS-Fli block,Shn3 3UTR inh,Peg3 promoter,ABHD5 PLIN5 PPI,MITF TRPM1 inh,ABHD5 PLIN5 conf,HNF4 counter
O=[N+]([O-])c1ccc(N=Nc2ncc[nH]2)cc1,74.3,62.6,.,107.4,29.9,.,57.5,52.1
O=C(C[n+]1ccc2ccccc2c1)c1ccc2ccc3ccccc3c2c1,.,.,/,/,28,/,.,.
C[C@H](CO)N1C[C@H](C)[C@H](CN(C)Cc2cccc(O)c2)OCc2cnnn2CCCC1=O,/,.,/,/,/,/,/,/
Cn1cnnc1Sc1ccc(/C=C/C(=O)c2ccc(O)cc2)cc1[N+](=O)[O-],.,69,.,110,64,.,87,87
CC1=CC(C)(C)Nc2ccc(OC(=O)CN3C(=O)c4cccc5cccc(c45)C3=O)cc21,/,/,.,.,31.5,.,70.9,.
N#Cc1c(Nc2ccccc2Cl)s[nH]c1=O,.,.,.,.,25,.,44,103
COc1cc2c(cc1OC)C(=O)C(c1ccc3c(c1)OCO3)CC2 (stereo not given),.,.,.,.,.,/,/,/
CCOc1ccc(S(=O)(=O)N(C(=O)c2ccco2)c2cc3sc(=O)oc3c3ccccc23)cc1,.,/,.,.,35,.,.,34
CC(C)CC1C(=O)N(Cc2cn(CCC3OCCO3)nn2)CCS(=O)(=O)N1Cc1ccc(-c2cccc(CO)c2)cc1 (stereo not given),.,.,.,.,.,/,/,/
CO[C@H]1CN(C)C(=O)c2cc(NC(=O)CC(F)(F)F)ccc2OC[C@H](C)N(CC2CC2)C[C@@H]1C,.,.,/,/,/,/,/,/
CCOC(=O)C1=CC[C@@H](c2ccccc2)N(S(=O)(=O)c2ccc(C)cc2)[C@H]1C#N,.,.,.,.,58,/,30,65
Cc1oc2c(c1C(=O)c1ccc(Cl)cc1)C(=O)C(=O)c1ccccc1-2,/,/,92.5,107.0,54.7,.,80.5,34.7
Cc1ccccc1Oc1nc2c(C)cccn2c(=O)c1/C=C(\C#N)C(=O)Nc1c(C)n(C)n(-c2ccccc2)c1=O,.,.,.,.,28.1,.,49.0,35.3
Cc1ccc(C(=O)c2coc3c2C(=O)C(=O)c2ccccc2-3)cc1,/,/,.,.,85.1,.,93.6,64.6
O=C(O)Cc1sc(N/N=C\c2ccncc2)nc1-c1ccccc1,.,.,.,.,24,.,.,45
O=S(=O)(NCc1ccccc1)c1ccc(-c2cnc(C3CC3)o2)cc1,.,.,.,.,.,.,/,/
CO[C@H]1CN(C)C(=O)c2ccc(NC(=O)C3CC3)cc2OC[C@H](C)N(C(=O)CN(C)C)C[C@H]1C,.,.,/,/,/,/,/,/
O=[N+]([O-])/C=C/c1cn(Cc2ccc(Cl)cc2)c2ccccc12,.,.,89,81,45,.,98,83
COc1ccccc1-c1cc(C(F)(F)F)nc(N2CCCC2)n1,.,/,.,.,.,.,/,/
Cc1cc(C)c2cc(C#N)c(SCC(=O)NCc3ccco3)nc2c1,/,/,.,.,35,.,66,73
Cc1cccc(C(=O)NCCCn2ccnc2)c1C,.,.,.,.,102,.,.,.
COC(=O)c1ccc(Cn2cc(/C=C\[N+](=O)[O-])c3ccccc32)o1,.,68,.,.,43,.,88,46
CC(C)OC(=O)CN1C(=O)S/C(=C/c2ccc(N3CCCCC3)o2)C1=O,/,.,.,.,34,.,61,102
O=C(C1CC1)N1CC2(C1)[C@@H](c1ccccc1)[C@@H](CO)N2Cc1cncnc1,.,.,/,/,/,/,/,/
CCc1nc2sc3ccccc3c(=O)c2c(=O)n1Cc1ccco1,/,/,.,.,24,.,36,50
SMILES,PAX8 inh HTS,EWS-Fli block,Shn3 3UTR inh,Peg3 promoter,ABHD5 PLIN5 PPI,MITF TRPM1 inh,ABHD5 PLIN5 conf,HNF4 counter
Cc1ccc2c(C(=O)CN3CCSCC3)c(C)[nH]c2c1,/,/,.,.,.,.,/,/
Cc1ccc(-n2sc3cc(F)ccc3c2=O)c(C)c1,.,.,.,.,66,/,63,116
CCCNC(=O)C[C@@H]1CC[C@H]2[C@@H](COC[C@@H](O)CN2Cc2ccc(Cl)c(Cl)c2)O1,.,.,/,/,/,/,/,/
O=C(CSc1nnc(-c2ccncc2)n1Cc1ccco1)c1ccc(Cl)cc1,/,/,.,.,32.5,.,.,29.4
COc1ccc2c3c(n(C)c2c1)[C@H](CO)N(C(C)=O)CC31CN(C(=O)NC(C)C)C1,/,.,/,/,/,/,/,/
Cc1ccc(S(=O)(=O)N(C)C[C@H]2OCCCC[C@@H](C)Oc3ccc(NC(=O)Cc4ccccc4)cc3C(=O)N([C@@H](C)CO)C[C@@H]2C)cc1,.,.,/,/,/,/,/,/
O=S(=O)(C/C(=C/CO)S(=O)(=O)c1ccccc1)c1ccccc1,/,/,94.2,94.9,65.2,77.6,94.9,92.3
COc1ccc(-c2cc(NC=O)c3ncc(-c4cccc(OC)c4)n3c2)cc1,.,.,.,.,.,/,/,/
COc1ccccc1NC(=O)N[C@@H]1CC[C@H](CCn2cc(C3(O)CCCC3)nn2)O[C@@H]1CO,.,.,/,/,/,/,/,/
CCOC(=O)N1CCN(Cc2c(O)ccc3ccccc23)CC1,.,.,.,.,27.5,.,51.3,89.5
CCNC(=O)COc1ccc(/C=C2\COc3ccccc3C2=O)cc1OC,.,/,.,70.6,55.6,.,81.5,81.1
CSc1sc(-c2ccnc(SCC(=O)C(C)(C)C)n2)c2c1C(=O)CC(C)(C)C2,.,.,.,.,23.3,.,.,.
O=C(O)CCCN1C(=O)/C(=C\c2ccccc2OCc2ccccc2)SC1=S,.,.,.,.,.,.,/,/
COC(=O)COc1c(/C=C\c2nc(O)c([N+](=O)[O-])c(=O)[nH]2)cccc1OC,.,.,.,.,.,.,/,/
COc1ccc(S(=O)(=O)N(C)C[C@@H]2Oc3ccc(NC(=O)NC4CCCCC4)cc3C(=O)N([C@@H](C)CO)C[C@H]2C)cc1,/,.,/,/,/,/,/,/
Cc1ccc(S(=O)(=O)CCC(=O)c2cccc([N+](=O)[O-])c2)cc1,.,.,.,109.9,33.2,.,64.9,98.0
COc1ccc(-c2ccc([C@H]3[C@@H](CO)N4C(=O)CN(C(=O)C5CCCC5)C[C@H]34)cc2)cc1,.,.,/,/,/,/,/,/
CCC1(C)N=C(c2ccc3c(c2)OCO3)CC(c2ccccc2O)N1 (stereo not given),/,.,.,.,50,.,91,65
CCn1ncc(/C=C2/SC(=S)NC2=O)c1C,.,/,.,.,.,.,/,/
CCCCC[C@@H](C)N1C[C@@H](COCc2ccccc2)Oc2cc(N3CC[C@@H](N(C)C)C3)ccc2S1(=O)=O,.,.,/,/,28,/,.,.
CCCC(=O)Nc1ccc2c(c1)C(=O)N(C)C[C@H](OC)[C@H](C)CN(C(=O)C1CCCC1)[C@H](C)CO2,.,.,/,/,/,/,/,/
CC1CCN(CCCCOc2ccc(C(C)(C)C)cc2)CC1,.,.,.,.,.,.,/,/

# Compound activity (PubChem BioAssay)
